Measured values as given in the supplement of paper PMC6555819.

Columns and labels:
Experiment in all cases: PBM binding z-score (relative to random genomic background probes); higher = stronger binding; sequences stand for … in GC…GCGATTGACAGCGTAGAATGAAGG
[1] = test system: RARb homodimer (NR concentration 270 nM)
Summary of the method: (§1)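 Ligand-free nuclear receptor dimers were bound for 1 h to custom Agilent 4×180K protein-binding microarrays. Detection used antibodies against each partner (one per run). Binding z-scores rest on regression-normalized fluorescence, with random background probes as the reference.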

[2] = test system: RARg:RXRa (NR concentration 270 nM, RXRa partner concentration 90 nM)
Summary of the method: as §1

[3] = test system: RARg homodimer (NR concentration 270 nM)
Summary of the method: as §1

[4] = test system: RXRa DBDmut IVT, anti-RXR (DBD mutation: RXRa K156A/R161A, NR concentration 90 nM)
Summary of the method: as §1

[5] = test system: RXRa homodimer (NR concentration 180 nM)
Summary of the method: as §1

[6] = test system: THRa:RXRa (NR concentration 90 nM, RXRa partner concentration 90 nM)
Summary of the method: as §1

[7] = test system: THRa homodimer (NR concentration 90 nM)
Summary of the method: as §1

[8] = test system: VDR homodimer (NR concentration 270 nM)
Summary of the method: as §1

| Sequence | PBM binding z-score [1] | PBM binding z-score [2] | PBM binding z-score [3] | PBM binding z-score [4] | PBM binding z-score [5] | PBM binding z-score [6] | PBM binding z-score [7] | PBM binding z-score [8] |
| --- | --- | --- | --- | --- | --- | --- | --- | --- |
| TCTTGTAGATCAATAGAGTTTAAGAAAGTGCGCT | 0.231 | 0.0376 | 0.187 | 0.774 | 0.274 | 0.289 | -0.976 | 0.914 |
| CTTAGCAGGCCAATCTGGGTCACTCAAGGCTTGA | 2.2 | 0.952 | 1.3 | 0.294 | 0.782 | 3.77 | 0.497 | -0.119 |
| CCTGCTGGGTCAATGGTCAGCTAAAGCAGCTCGC | 2.5 | 3.24 | 3.33 | 0.787 | 2.48 | 1.26 | -0.14 | -0.211 |
| ATCTCTAGGTAAAGGTAGTTCAGTGAATGCAAAT | 0.964 | 0.44 | 0.605 | 0.345 | 0.164 | 1.21 | 0.679 | 1.12 |
| CCTTACGGCTCAAGGTTATAGCACGGGTGGTACG | 0.426 | 0.285 | 0.278 | -0.298 | 0.615 | 1.05 | 0.716 | 0.469 |
| TCTCGGAGGACACGAAGATCAGAGCTTTCCAGAG | 0.193 | 0.499 | 1.05 | 0.0261 | 0.273 | 1.1 | 0.242 | -0.899 |
| TAGCCTAGGTCGTTGGGCCAGTATAGTACGCATC | 0.513 | 0.529 | 0.698 | 0.311 | 0.61 | 0.621 | 0.0467 | 0.0773 |
| TCAGACAGGTGAAGGTAACCCAGGTACGCAGTCG | 1.25 | 0.745 | 0.803 | 0.992 | 1.29 | 1.48 | 0.57 | 0.454 |
| CGAACTAGCTCAGAACAGGACAGTGAAGGATGAT | -0.0575 | -0.313 | 0.137 | 0.021 | -0.191 | -0.173 | -0.29 | -0.0975 |
| TCATATAGGTAAACCGGTGAAAGTCCGTAAGTTA | 0.357 | 0.195 | 0.0982 | 1.45 | 0.746 | 0.262 | 0.203 | 0.541 |
| ACTAGCAGGCCAAGGGTCACCCAAGATTAGTCCG | 3.96 | 4.79 | 4.32 | 0.27 | 4.91 | 3 | 0.576 | 0.895 |
| CCATACGGGTCACTCCAGGTTATAGCATCGGAGT | 2.96 | 4.24 | 3.85 | 0.942 | 4.03 | 5.15 | 0.591 | 1.76 |
| CGGACTAGGTCAGAACAGGACAGTGAAGGATGAT | 1.79 | 2.4 | 2.97 | 0.496 | 1.15 | 3.38 | 0.402 | -0.0539 |
| AGAACGAGGGCACGCTGAGTTGTTAGCAGAGTAG | 1.16 | 1.85 | 2.11 | 1.95 | 1.55 | 1.73 | -0.0744 | 1.29 |
| TGAACGAGGTTAAAGATCAGGGAACGTGGCGTCG | 0.576 | 2.39 | 1.35 | 0.835 | 3.89 | 2.04 | -0.132 | 0.34 |
| AGAATGAGGTTAAGATCAGGGTAACAGAATACAT | 1.41 | 2.69 | 1.65 | 1.08 | 2.85 | 3.16 | 1.45 | 0.804 |
| ATCGGAAGGTCGTGAGGTGAGTATACAGAAAGGC | 2.27 | 3.03 | 2.55 | 0.762 | 3.05 | 2.83 | 1.76 | 1.04 |
| TAGCCTAGGTCATGGGCCAGAATACCACGCGAAC | 2.86 | 4.27 | 4.29 | 0.064 | 3.81 | 2.89 | 1.07 | -0.109 |
| CCTACTGGGCCATCATGTCATTGATATCAACGTT | 0.671 | 0.216 | 0.415 | -0.152 | -0.104 | 0.045 | 0.122 | -0.253 |
| CATACATGGTCAGCTAGGCCAGAGTAGGGACGGC | 0.263 | 0.156 | 0.731 | -0.604 | 0.103 | -0.289 | -0.393 | -1.02 |
| ATACAAAGGTGATCGTGAGGTCGTTGATACTAAC | 2.28 | 3.87 | 1.85 | 0.883 | 2.73 | 3.66 | 2.12 | 2.97 |
| TAGCCTAGGTCAATGGGCCAGTATAGTACGCATC | 3.07 | 3.64 | 4.52 | 0.537 | 2.12 | 2.16 | 0.256 | 0.391 |
| CAAACTAGGTCACGGGAAGGTCAAAGTCCGCATG | 5.63 | 8.25 | 7.46 | 2.31 | 6.72 | 4.73 | 3.09 | 3.1 |
| GCTGCTAGGTCAGGTTTGTCAGCTAACGGGTACG | 2.21 | 2.03 | 2.94 | 0.952 | 0.681 | 1.48 | 0.489 | 0.755 |
| TCATATAGGTAAGACAGGTGAAAGTCGGCATCTA | 0.625 | 0.754 | 0.411 | 1.36 | 1.02 | 0.828 | 0.209 | 0.18 |
| TCTGCTAGGTCAACGATGCTCAGCTAATCTGCTA | 2.66 | 3.76 | 4.76 | 0.989 | 2.18 | 2.47 | 0.23 | -0.64 |
| CCGACTGGGGCAAAGGTAACCATACTCAGTACGA | 0.873 | 1.28 | 0.824 | -0.208 | 1.19 | 0.563 | -0.249 | -0.353 |
| ATATGTCGGTTAAGGGTCATTCAGGTTGGTTCGC | 3.68 | 4.69 | 3.43 | 2.21 | 4.55 | 3.42 | 1.7 | 4.47 |
